{"source": "PubChem BioAssay (Tox21)", "note": "Results filed as inconclusive are left out. The source made the active and inactive calls. The call rests on the fitted dose curve; in most records, active means well fitted activation curve with a large enough effect in the repeat runs; inconclusive means weak or mixed curves; inactive means flat fitted curve, though single readings scatter. On the % scale 0 is the no-effect control and ±100 the full control effect.", "data": [{"assay": "A CellTox Green Cytotoxicity Assay to monitor cytotoxicity in HepG2 cells - 24 hour (AID 1224878); further: nearly all actives have a fitted effect of over 45% in size", "settings": "CellTox Green fluorescence; series mostly up to 76.8 µM; cytotoxicity: at the top concentration", "excerpt": "National Center for Advancing Translational Sciences [NCATS]\nNIH Chemical Genomics Center [NCGC]\nU.S. Environmental Protection Agency [EPA]\nNational Institutes of Environmental Health Sciences [NIEHS]\nNational Toxicology Program [NTP]\nCell-based models are critical for drug discovery. Determining the natural cytotoxic effects resulting from test compounds is an essential research activity. A CellTox Green Cytotoxicity Assay to monitor cytotoxicity in real time of continues cell culture during 40 hours of the compound treatment was used to screen Tox21 10K library compounds in HepG2 cells. CellTox Green Cytotoxicity Assay is a nonlytic, homogeneous, biofluorescent method to measure cytotoxicity in cell culture after experimental manipulation. The assay system uses a proprietary asymmetric cyanine dye that is excluded from viable cells but preferentially stains the dead cell's DNA. […] Viable cells produce no appreciable increases in fluorescence. Therefore, the fluorescence signal produced by the binding interaction with dead cell DNA is proportional to cytotoxicity.\nThe mixture of HepG2 cell suspension and reagents were dispensed at 600cells/6 ul/well in 1536-well tissue culture treated black solid bottom plates using a Multidrop dispenser. After the assay plates were incubated at a 37 C/5% CO2 incubator for 5 hours, 23 nL of compounds dissolved in DMSO, positive and negative controls was transferred to the assay plate by a pintool work station. The plates were incubated at 37 C for 40 hours. The fluorescence intensity were measured at 0h, 8h, 16h, 24h, 32h and 40h time points using ViewLux plate reader during compound treatment.", "values": [{"smiles": "Cc1ncc([N+](=O)[O-])n1CC(C)O", "note": "(stereo not given)", "cytotoxicity": "-0.63% [at 35.3 µM] (inactive)"}, {"smiles": "COC(=O)/C=C\\C(=O)O", "cytotoxicity": "-13.7% (inactive)"}, {"smiles": "CCCCOC(=O)C(C)O", "note": "(stereo not given)", "cytotoxicity": "-17.3% (inactive)"}, {"smiles": "COCCc1ccccn1", "cytotoxicity": "4.51% [at 35.3 µM] (inactive)"}, {"smiles": "N[C@@H](CSCCCO)C(=O)O", "cytotoxicity": "-17.7% [at 15.8 µM] (inactive)"}, {"smiles": "CO[Si](CCCn1c(=O)n(CCC[Si](OC)(OC)OC)c(=O)n(CCC[Si](OC)(OC)OC)c1=O)(OC)OC", "cytotoxicity": "-6.42% [at 35.3 µM] (inactive)"}, {"smiles": "CC(=O)C(C)O", "note": "(stereo not given)", "cytotoxicity": "1.48% (inactive)"}, {"smiles": "O=C(O)c1cc2ccccc2nc1C(=O)O", "cytotoxicity": "-4.8% (inactive)"}, {"smiles": "Cc1cccc(Cl)c1", "cytotoxicity": "-2.89% (inactive)"}, {"smiles": "OCC1CCC(CO)CC1", "note": "(stereo not given)", "cytotoxicity": "2.92% (inactive)"}, {"smiles": "O=NN(CCCl)C(=O)NC1CCCCC1", "cytotoxicity": "0.87% [at 35.3 µM] (inactive)"}, {"smiles": "CN(C)CCCCl", "cytotoxicity": "-10.5% (inactive)"}, {"smiles": "CC(=O)O[C@H]1C[C@@H]2CC[C@@]1(C)C2(C)C", "cytotoxicity": "6.22% (inactive)"}, {"smiles": "CC(=O)Nc1ccc(OC(=O)c2ccccc2OC(C)=O)cc1", "cytotoxicity": "-12.2% [at 35.3 µM] (inactive)"}, {"smiles": "O=C(O)CSCC(=O)NC1CCSC1=O", "note": "(stereo not given)", "cytotoxicity": "-14.2% [at 35.3 µM] (inactive)"}, {"smiles": "C=C(C)[C@@H]1CC=C(C)C(=O)C1", "cytotoxicity": "2.52% (inactive)"}, {"smiles": "CC(C)[C@H]1CC[C@H](C)C[C@@H]1O", "cytotoxicity": "6.2% (inactive)"}, {"smiles": "CC1=C(O)C(=O)C(C)O1", "note": "(stereo not given)", "cytotoxicity": "-9.22% (inactive)"}, {"smiles": "CCCCCC(C)O", "note": "(stereo not given)", "cytotoxicity": "-8.63% (inactive)"}, {"smiles": "COC(=O)CCCCC(CCSS/C(CCO)=C(\\C)N(C=O)Cc1cnc(C)nc1N)SC(C)=O", "note": "(stereo not given)", "cytotoxicity": "-20.7% [at 35.3 µM] (inactive)"}, {"smiles": "C=CC/C=C/C", "cytotoxicity": "3.3% (inactive)"}, {"smiles": "Cc1ccc2c(c1)C(=O)c1ccccc1C2=O", "cytotoxicity": "-11.9% (inactive)"}, {"smiles": "CCCCCc1cccc(=O)o1", "cytotoxicity": "7.79% (inactive)"}, {"smiles": "Cc1c(C(=O)c2c[nH]n(C)c2=O)ccc(S(C)(=O)=O)c1C1=NOCC1", "cytotoxicity": "-4.99% [at 35.3 µM] (inactive)"}, {"smiles": "CCO[Si](CC)(OCC)OCC", "cytotoxicity": "-4.14% (inactive)"}, {"smiles": "CC(Oc1cc(Cl)ccc1Cl)C(=O)O", "note": "(stereo not given)", "cytotoxicity": "0.474% (inactive)"}, {"smiles": "O=C(O)[C@H](O)c1ccccc1", "cytotoxicity": "12.8% [at 35.3 µM] (inactive)"}, {"smiles": "O=C(CN1CCNCC1)NC1CCCCC1", "cytotoxicity": "6.33% [at 35.3 µM] (inactive)"}, {"smiles": "CC(C)OC(=O)OCOP(=O)(CO[C@H](C)Cn1cnc2c(N)ncnc21)OCOC(=O)OC(C)C", "cytotoxicity": "-1.17% [at 35.3 µM] (inactive)"}, {"smiles": "C=C(C)[C@@H]1CC=C(C)CC1", "cytotoxicity": "8.01% (inactive)"}, {"smiles": "CC(C)c1ccc(C=O)cc1", "cytotoxicity": "2.13% (inactive)"}, {"smiles": "O=C(O)CCCCCC(=O)O", "cytotoxicity": "0.357% (inactive)"}, {"smiles": "N#Cc1ccccc1O", "cytotoxicity": "-9.78% (inactive)"}, {"smiles": "CCCC(=O)OCCC(C)CCC=C(C)C", "note": "(stereo not given)", "cytotoxicity": "0.85% (inactive)"}, {"smiles": "C=C(C)C1CC=C(C)C(=O)C1", "note": "(stereo not given)", "cytotoxicity": "-5.34% (inactive)"}, {"smiles": "CC(=O)c1cc(C)oc1C", "cytotoxicity": "-12.3% (inactive)"}, {"smiles": "CC1CC(=O)CC(C)(C)C1", "note": "(stereo not given)", "cytotoxicity": "-4.89% (inactive)"}, {"smiles": "OCCN1CCOCC1", "cytotoxicity": "-3.74% (inactive)"}, {"smiles": "CCCC(=O)OC/C=C(\\C)CCC=C(C)C", "cytotoxicity": "7.71% (inactive)"}, {"smiles": "NCCOCCN", "cytotoxicity": "-13.7% (inactive)"}]}]}
